Experimental data reported in PubChem BioAssay.
Values without a mark were called inactive. For some assays here: Results with a measured potency or affinity are listed apart. Active and inactive are the calls of the source. Unless noted, no rule for the calls is given here.

What was measured:
[1] = antimalarial activity against Dd2 strain (AID 2302;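 active = growth inhibition above 50% at the single 2 µM test dose, taken to imply half-maximal potency below 2 µM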;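 also: 0% = DMSO untreated growth and 100% = chloroquine plus artemisinin killed control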); conditions: P. falciparum Dd2 in RBCs, LDH growth readout, 72 h; at 2 µM; hits give high values
[2] = HepG2 cytotoxicity, primary screen, cytotoxicity control for P. falciparum antimalarial project, cell-based, ATP luminescence (AID 2303;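 active = inhibition above 50%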;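 also: 0% = DMSO wells and 100% = digitonin-killed cells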); conditions: HepG2 viability, 24-48 h, at 10 µM, hits give high values
[3] = molecular target: L-lactate dehydrogenase (Plasmodium falciparum (isolate CDC / Honduras)) (UniProt Q27743); test: PfLDH activity inhibition – cell lysate, 3D7 strain, counter-screen for P. falciparum growth inhibition project (AID 2304);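 also: 0% = vehicle and 100% = reference inhibitor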; conditions: P. falciparum 3D7 crude extract, LDH APAD/NBT absorbance; at 2 µM; hits give high values
L-lactate dehydrogenase (Plasmodium falciparum (isolate CDC / Honduras)), sequence (Q27743 whole entry, looked up): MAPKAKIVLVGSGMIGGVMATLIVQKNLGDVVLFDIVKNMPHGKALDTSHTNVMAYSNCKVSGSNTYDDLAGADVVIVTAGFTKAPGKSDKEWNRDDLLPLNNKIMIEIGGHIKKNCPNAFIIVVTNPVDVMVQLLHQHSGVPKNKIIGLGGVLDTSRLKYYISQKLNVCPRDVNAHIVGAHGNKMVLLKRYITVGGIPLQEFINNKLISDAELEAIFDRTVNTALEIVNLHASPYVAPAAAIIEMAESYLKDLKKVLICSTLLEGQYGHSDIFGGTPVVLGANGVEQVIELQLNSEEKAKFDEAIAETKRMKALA

[4] = inhibition of 3D7 malaria parasite growth – strain 3D7 (AID 2306);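 also: 0% = DMSO wells and 100% = chloroquine plus artemisinin control wells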; conditions: P. falciparum 3D7 erythrocytic growth, LDH absorbance, 72 h; at 2 µM; hits give high values
[5] = molecular target: Calcium-dependent protein kinase 1 (Plasmodium falciparum (isolate 3D7)) (UniProt P62344); test: PfCDPK1 kinase inhibitors, biochemical, TCAMS library (AID 1159585; cut-off not given, nearly all actives have IC50 up to about 0.98 µM;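 also: inhibitors leave more ATP so luminescence rises with inhibition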); conditions: recombinant PfCDPK1, Kinase-Glo ATP depletion luminescence
Calcium-dependent protein kinase 1 (Plasmodium falciparum (isolate 3D7)), sequence (P62344 whole entry, looked up): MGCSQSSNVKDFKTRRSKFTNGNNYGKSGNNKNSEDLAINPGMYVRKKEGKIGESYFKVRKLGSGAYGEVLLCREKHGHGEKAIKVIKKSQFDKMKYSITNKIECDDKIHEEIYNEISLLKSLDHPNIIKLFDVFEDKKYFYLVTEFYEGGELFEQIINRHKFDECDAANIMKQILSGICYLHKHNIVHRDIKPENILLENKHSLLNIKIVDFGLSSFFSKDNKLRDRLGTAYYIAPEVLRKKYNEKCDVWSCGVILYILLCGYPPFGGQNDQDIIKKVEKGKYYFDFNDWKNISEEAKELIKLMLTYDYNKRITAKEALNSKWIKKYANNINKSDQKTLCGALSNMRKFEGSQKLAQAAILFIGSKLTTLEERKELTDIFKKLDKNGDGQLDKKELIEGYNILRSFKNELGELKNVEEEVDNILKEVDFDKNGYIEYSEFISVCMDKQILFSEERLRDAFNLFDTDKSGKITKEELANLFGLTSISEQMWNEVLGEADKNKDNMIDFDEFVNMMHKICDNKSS

[6] = molecular target: Plasmodium falciparum protein kinase 6 (PK6, PF3D7_1337100) (UniProt Q8IDW1); test: PfPK6 kinase inhibitors, biochemical, TCAMS library (AID 1159586); conditions: recombinant PfPK6, Kinase-Glo ATP depletion luminescence
Plasmodium falciparum protein kinase 6 (PK6, PF3D7_1337100), sequence (Q8IDW1 1-305): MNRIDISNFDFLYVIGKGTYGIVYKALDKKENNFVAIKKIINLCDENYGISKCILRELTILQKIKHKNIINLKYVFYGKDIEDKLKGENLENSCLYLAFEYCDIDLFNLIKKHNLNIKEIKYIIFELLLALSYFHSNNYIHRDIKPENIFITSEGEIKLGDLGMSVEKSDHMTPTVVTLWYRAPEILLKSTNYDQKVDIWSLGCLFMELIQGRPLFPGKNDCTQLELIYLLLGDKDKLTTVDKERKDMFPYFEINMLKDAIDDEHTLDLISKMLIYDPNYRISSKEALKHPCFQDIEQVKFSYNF

[7] = molecular target: Protein kinase 7 (PK7), Plasmodium falciparum 3D7 (PF3D7_0213400) (UniProt Q7YTF7); test: inhibition of Plasmodium PK7 catalytic activity – biochemical, TCAMS antimalarial set, Kinase-Glo luminescence (AID 1159587); conditions: recombinant PfPK7, Kinase-Glo ATP depletion luminescence
Protein kinase 7 (PK7), Plasmodium falciparum 3D7 (PF3D7_0213400), sequence (Q7YTF7 1-343): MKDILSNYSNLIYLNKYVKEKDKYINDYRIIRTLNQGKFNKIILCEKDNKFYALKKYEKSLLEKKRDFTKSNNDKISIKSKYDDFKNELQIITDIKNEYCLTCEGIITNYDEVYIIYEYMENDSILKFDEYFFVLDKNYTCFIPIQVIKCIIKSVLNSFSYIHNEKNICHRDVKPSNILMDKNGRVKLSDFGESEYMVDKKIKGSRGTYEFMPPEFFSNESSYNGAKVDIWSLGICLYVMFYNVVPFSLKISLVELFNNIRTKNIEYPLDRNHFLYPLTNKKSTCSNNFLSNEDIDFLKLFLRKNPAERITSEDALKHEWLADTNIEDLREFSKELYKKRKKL

[8] = molecular target: Calcium-dependent protein kinase 4 (Plasmodium falciparum (isolate 3D7)) (UniProt Q8IBS5); test: PfCDPK4 kinase inhibitors, biochemical, TCAMS library (AID 1159588; cut-off not given, nearly all actives have IC50 up to about 0.91 µM); conditions: recombinant PfCDPK4, Kinase-Glo ATP depletion luminescence
Calcium-dependent protein kinase 4 (Plasmodium falciparum (isolate 3D7)), sequence (Q8IBS5 whole entry, looked up): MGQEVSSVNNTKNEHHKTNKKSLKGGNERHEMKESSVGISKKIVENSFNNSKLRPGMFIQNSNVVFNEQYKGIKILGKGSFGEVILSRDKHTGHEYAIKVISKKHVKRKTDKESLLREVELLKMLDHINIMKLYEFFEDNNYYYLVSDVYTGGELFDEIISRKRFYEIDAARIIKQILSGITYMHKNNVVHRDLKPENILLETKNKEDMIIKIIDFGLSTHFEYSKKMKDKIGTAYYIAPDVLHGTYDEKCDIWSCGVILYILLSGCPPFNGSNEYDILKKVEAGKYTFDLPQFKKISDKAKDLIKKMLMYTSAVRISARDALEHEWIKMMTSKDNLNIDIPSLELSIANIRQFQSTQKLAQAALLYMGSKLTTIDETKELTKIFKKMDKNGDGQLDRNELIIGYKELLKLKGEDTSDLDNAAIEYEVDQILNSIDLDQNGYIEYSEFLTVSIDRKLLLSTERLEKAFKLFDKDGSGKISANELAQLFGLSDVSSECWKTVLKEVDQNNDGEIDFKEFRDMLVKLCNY

Row | SMILES | growth inhibition [1] | inhibition [2] | inhibition [3] [%] | growth inhibition [4] | outcome [5] | outcome [6] | outcome [7] | outcome [8]
1 | COc1ccccc1/C=C/C(=O)NC1CCC(CCN2CCc3ccc(-c4cc(C)no4)cc3CC2)CC1 (configuration not stated) | 11% | 47% | 0 | 95% (active) | inactive | inactive | inactive | inactive
2 | O=C(/C=C/c1ccc(Cl)cc1)NCCCCCN1CCCN(C(=O)Nc2ccc(Cl)c(C(F)(F)F)c2)CC1 | 1% | 54% (active) | 1 | 95% (active) | inactive | inactive | inactive | inactive
3 | Cc1ccccc1C1CCN(C2CCC(NC(=O)/C=C/c3cccc(Cl)c3Cl)CC2)CC1 (configuration not stated) | 23% | 74% (active) | 2 | 94% (active) | inactive | inactive | inactive | inactive
4 | O=C(Nc1cccnc1)c1cc(-c2cc(Cl)ccc2O)n[nH]1 | 85% (active) | 7% | 6 | 98% (active) | inactive | inactive | inactive | inactive
